From ChEMBL document CHEMBL4808148, “HDAC6 screening dataset using tau-based substrate in an enzymatic assay yields selective inhibitors and activators” (2021)
Out of some 5,600 compounds screened, about 390 (7%) showed an effect of 50% or more. This excerpt belongs to a sample that is enriched for strong results.

Assays:
[1] = target: T1, Protein deacetylase HDAC6 (Homo sapiens) (UniProt Q9UBN7); settings: at 10 µM
T1 sequence (whole entry): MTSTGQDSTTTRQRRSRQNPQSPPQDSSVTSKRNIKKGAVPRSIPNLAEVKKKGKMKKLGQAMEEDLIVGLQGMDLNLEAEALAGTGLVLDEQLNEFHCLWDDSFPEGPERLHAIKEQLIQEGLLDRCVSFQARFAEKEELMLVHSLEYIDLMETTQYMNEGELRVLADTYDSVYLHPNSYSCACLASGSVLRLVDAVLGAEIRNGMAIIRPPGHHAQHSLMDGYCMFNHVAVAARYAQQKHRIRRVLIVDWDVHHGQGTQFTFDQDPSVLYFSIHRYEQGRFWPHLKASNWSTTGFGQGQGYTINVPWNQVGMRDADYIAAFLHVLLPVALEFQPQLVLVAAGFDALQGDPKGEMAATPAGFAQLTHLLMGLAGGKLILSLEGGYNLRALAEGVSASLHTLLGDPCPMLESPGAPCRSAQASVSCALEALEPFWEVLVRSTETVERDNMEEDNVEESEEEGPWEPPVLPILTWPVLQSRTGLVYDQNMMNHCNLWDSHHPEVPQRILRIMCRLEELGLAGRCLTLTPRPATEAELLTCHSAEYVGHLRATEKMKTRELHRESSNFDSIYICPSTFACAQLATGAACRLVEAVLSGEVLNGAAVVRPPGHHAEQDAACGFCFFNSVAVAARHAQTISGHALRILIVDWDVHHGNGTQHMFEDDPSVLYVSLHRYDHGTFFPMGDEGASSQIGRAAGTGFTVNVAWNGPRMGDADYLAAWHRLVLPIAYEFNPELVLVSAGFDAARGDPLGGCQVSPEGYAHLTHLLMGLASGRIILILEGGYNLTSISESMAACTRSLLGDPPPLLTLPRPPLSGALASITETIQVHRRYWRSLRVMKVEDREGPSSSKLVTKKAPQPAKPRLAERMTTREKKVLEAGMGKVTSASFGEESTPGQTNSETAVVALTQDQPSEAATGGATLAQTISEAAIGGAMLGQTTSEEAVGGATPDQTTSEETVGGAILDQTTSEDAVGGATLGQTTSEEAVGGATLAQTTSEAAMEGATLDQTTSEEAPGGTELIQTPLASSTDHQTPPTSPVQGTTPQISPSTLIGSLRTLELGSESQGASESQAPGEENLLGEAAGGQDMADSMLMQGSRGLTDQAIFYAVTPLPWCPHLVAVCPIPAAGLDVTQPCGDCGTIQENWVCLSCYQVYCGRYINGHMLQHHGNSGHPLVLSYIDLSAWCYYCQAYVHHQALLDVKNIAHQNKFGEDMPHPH

[2] = target: Protein deacetylase HDAC6 (Homo sapiens) (UniProt Q9UBN7); settings: at 10 µM; remark: listed apart in the source

| Compound | inhibition [1] [%] | inhibition [2] [%] |
| --- | --- | --- |
| CC(=O)N[C@H]1[C@@H](OC(C)C)O[C@H](COC(C)=O)[C@@H](OC(C)=O)[C@@H]1OC(C)=O | -0.18 |  |
| CC(C)OC(=O)Nc1cccc(Cl)c1 | 81 |  |
| CN1CCC2=C(C1)C(c1ccccc1)c1ccccc12 (stereo not drawn) | -8.99 |  |
| Cc1nc(N(C)C(=O)Cc2ccc(-c3ccccn3)cc2)sc1S(N)(=O)=O | 23.9 |  |
| CCCCC(F)(F)[C@@]1(O)CC[C@H]2[C@@H](CC(=O)[C@@H]2CCCCCCC(=O)O)O1 | 26.8 |  |
| COc1cccc2c1c(O)c(C(=O)N(C)c1ccc(C(F)(F)F)cc1)c(=O)n2C | -4.13 |  |
| CCCOc1ccc2c(c1)CC[C@@H]1[C@@H]2CC[C@]2(C)[C@@H](OC)CC[C@@H]12 | -9.5 |  |
| Cc1c(C(=O)Nc2ccc(N3CCC(N4CCOCC4)CC3)c(C#N)c2)cnn1-c1ccc(Cl)cc1 | 9.57 |  |
| C[C@H](CCC(=O)O)[C@H]1CC[C@H]2[C@@H]3C(=O)C[C@@H]4CC(=O)CC[C@]4(C)[C@H]3CC(=O)[C@]12C | -6.77 |  |
| CO/N=C(\C(=O)N[C@@H]1C(=O)N2C(C(=O)O)=C(CSC(=O)c3ccco3)CS[C@H]12)c1csc(N)n1 | 22.4 |  |
| CC(C)[C@@H]1C(=O)N(S(C)(=O)=O)[C@@H]2CCN(C(=O)/C=C/CN3CCCCC3)[C@H]21 | -9.25 |  |
| O=C(O)CC(S)C(=O)O (stereo not drawn) | 18.6 |  |
| CS(=O)(=O)CS(=O)(=O)OCCCl | 9.47 |  |
| CC(C)(C)NCC(O)c1cc(Br)no1 (stereo not drawn) | 18.5 |  |
| CN1[C@@H]2C[C@@H](O)C[C@H]1[C@@H]1O[C@@H]12 | 91.4 |  |
| CCc1c(C(=O)C(N)=O)c2c(OCC(=O)O)cccc2n1Cc1ccccc1 | 20 |  |
| CCC[C@@H]1CC(=O)N([C@@H](CC)C(N)=O)C1 | 29.1 |  |
| CCOC(=O)[C@H](Cc1ccc([N+](=O)[O-])cc1)NC(=O)c1ccccc1 | 14.4 |  |
| Cc1[nH]cnc1-c1ccc(Cl)cc1 | 80.5 |  |
| Cc1cc(/C=c2/sc3nc4ccccc4n3c2=O)c(C)n1-c1ccccc1 | -0.72 |  |
| CC(C)Oc1ccc(-c2cnc3c(-c4ccnc5ccccc45)cnn3c2)cc1 | -2.96 |  |
| NYSTATIN, CHEMBL5465559 |  | 30.5 |
| O=C(O)CCCCCCNC1c2ccccc2CCc2ccccc21 | 0.36 |  |

| Compound | inhibition [1] [%] | inhibition [2] [%] |
| --- | --- | --- |
| CCCCCN(CCCOC)C(=O)[C@@H](CCC(=O)O)NC(=O)c1ccc(Cl)c(Cl)c1 | 9.58 |  |
| O=C(NNc1ccccc1)c1ccncc1 | 19 |  |
| C=C1C[C@@]2(O)O[C@@]3(C[C@H]2C(C)C)[C@@H](C)CC[C@@H]13 | 20.2 |  |
| CS(=O)(=O)c1ccc(-c2cn3ccccc3n2)cc1 | 99.6 |  |
| OCCN1CCN(CCCN2c3ccccc3Sc3ccc(C(F)(F)F)cc32)CC1 | 86.6 |  |
| O=C(/C=C/c1ccc2ccc(C(F)(F)F)cc2n1)c1ccncc1 | 36.8 |  |
| O=C1c2ccccc2C(=O)c2ccccc21 | 44.4 |  |
| CCCCCCOc1nsnc1C1=CCCN(C)C1 | 21.1 |  |
| O=C1CCC2CCC(=O)N12 | 5.05 |  |
| COc1cc(/C=C/C(N)=O)cc(OC)c1OC | 13.3 |  |
| CCCN(CCC)C(=O)Cc1c(-c2ccc(Cl)cc2)nc2ccc(Cl)cn12 | -6.78 |  |
| O=C(Nc1cccc(Cl)c1)c1ccccn1 | 104 |  |
| O=C(CC1CC(c2ccc(F)cc2F)=NO1)N1CCOCC1 (racemic) | 99.4 |  |
| Cn1nnc(-c2ccc(-c3ccc(N4C[C@H](COP(=O)(O)O)OC4=O)cc3F)cn2)n1 | -2.24 |  |
| O=c1[nH]c(CCl)nc2sc3c(c12)CCCC3 | 83.4 |  |
| Oc1ccc(-c2nc3cc(O)cc(Br)c3o2)cc1 | 101 |  |
| O=C1CC(=O)c2c(Cl)c(Cl)c(Cl)c(Cl)c21 | -2.09 |  |
| CN(C)C(=O)CCSC(SCCC(=O)O)c1cccc(/C=C/c2ccc3ccc(Cl)cc3n2)c1 (stereo not drawn) | 10.8 |  |
| MONOCTANOIN, CHEMBL6066833 |  | -5.59 |
| Oc1ccccc1 | 7.92 |  |
| CCOC(=O)C1=C(N)Oc2ccc(Br)cc2C1C(C#N)C(=O)OCC (stereo not drawn) | 27.8 |  |
| Cc1cc2c(F)c(Oc3ncnn4cc(OC[C@@H](C)OC(=O)[C@H](C)N)c(C)c34)ccc2[nH]1 | 48.1 |  |
| O=C1c2cccc(O)c2C(=O)c2c(O)cc(CO)cc21 | 53.1 |  |

| Compound | inhibition [1] [%] | inhibition [2] [%] |
| --- | --- | --- |
| CCCCc1ccc(C(N)=O)nc1 | 32.3 |  |
| CC(C)C(N)=O | 26.5 |  |
| Oc1cc(CNC(=S)/C=C/c2cc(O)c(O)c(Br)c2)cc(O)c1O | 36 |  |
| CNC(=O)Oc1cccc2ccccc12 | 25.3 |  |
| NC(=O)c1ncn([C@@H]2O[C@H](CO)[C@@H](O)[C@H]2O)n1 | -7.83 |  |
| NC(=O)c1cc[n+](CC2=C(C(=O)[O-])N3C(=O)[C@@H](NC(=O)Cc4cccs4)[C@H]3SC2)cc1 | -9.58 |  |
| CCC[C@H](N[C@@H](C)C(=O)N1[C@H](C(=O)O)C[C@@H]2CCCC[C@@H]21)C(=O)O | -9.35 |  |
| CC(C)(C)c1ccc(C(=O)Nc2cn3cc(-n4ccnc4)ccc3n2)cc1 | 101 |  |
| CO[C@@H](C(=O)N1Cc2[nH]nc(NC(=O)c3ccc(N4CCN(C)CC4)cc3)c2C1)c1ccccc1 | 21.1 |  |
| COc1ccn2ncc(-c3nc4[nH]nc(NC(=O)c5ccc(F)cc5)c4cc3F)c2c1 | 1.3 |  |
| CC1(O)C(O)C(CO)OC1n1ccc(N)nc1=O (stereo not drawn) | 50.8 |  |
| COc1ccc(C(=O)CCC(=O)O)c2ccccc12 | 0.61 |  |
| O=C(O)c1ccc(N2N=C(Cc3ccccc3)/C(=C\c3ccc(-c4ccccc4F)o3)C2=O)cc1 | 5.2 |  |
| C[n+]1ccccc1CN=O | 10.8 |  |
| Cc1[nH]c(/C=C2\C(=O)Nc3cc(-c4ccccc4)ccc32)c(C)c1CCC(=O)O | 95.2 |  |
| O=C(/C=C/c1cccc(F)c1)NC1CC1 | 52.8 |  |
| Cc1cccc(Oc2cnc(=O)[nH]c2)c1 | 16.9 |  |
| C/C(=C(/CCOC(=O)C(C)C)SS/C(CCOC(=O)C(C)C)=C(\C)N(C=O)Cc1cnc(C)nc1N)N(C=O)Cc1cnc(C)nc1N | 9.58 |  |
| COc1ccc2nc3c(c(N)c2c1)CCCC3 | 14.7 |  |
| O=C1c2ccccc2CCC1CNCCc1ccc(O)cc1 (stereo not drawn) | 4.32 |  |
| CC(C)c1cnn2c(NCc3ccccc3)cc(NCCCCCCN)nc12 | 61.1 |  |
| O=C(O)c1ccccc1S | 17.6 |  |
